PubChem BioAssay AID743363 (Broad Institute, 2014)
The source made the active and inactive calls. No rule for the calls is given here.

Test: BioD-coupled fluorescence displacement counter-assay – biochemical, dry powder samples, counter-screen, dose response (AID 743363)
Conditions: FL-DTB/streptavidin fluorescence displacement counter-screen; series mostly up to 10 µM

| SMILES | outcome |
| --- | --- |
| COCC(=O)N1CC[C@@H]2[C@@H](CO)N(C)c3ccc(-c4cccc(F)c4)cc3[C@@H]21 | inactive |
| COC(=O)CCCCCCC(=O)N1CC[C@@H]2[C@@H](CO)N(C)c3ccc(-c4cccc(F)c4)cc3[C@@H]21 | inactive |
| CS(=O)(=O)c1ccc(N2CCN(C(=O)c3ccc4c(c3)OCO4)CC2)cc1 | inactive |
| CC(=O)c1ccc(N2CCN(C(=O)c3cccc4c3OCO4)CC2)cc1 | inactive |
| COc1ccc(NC(=O)N2CC[C@@H]3[C@@H](CO)N(C)c4ccc(-c5ccc(F)cc5)cc4[C@@H]32)cc1 | inactive |
| CC(=O)c1ccc(N2CCN(C(=O)c3ccc4c(c3)OC(C)(C)O4)CC2)cc1 | inactive |
| COc1cc(C(=O)N2CCN(c3ccc(C(C)=O)cc3)CC2)cc2c1OCO2 | inactive |
| O=C(c1ccc2c(c1)OCO2)N1CCN(c2ccc(C(F)(F)F)cc2)CC1 | inactive |
| CN1c2ccc(-c3ccc(F)cc3)cc2[C@H]2[C@H](CCN2C(=O)Nc2cc(F)ccc2F)[C@H]1CO | inactive |
| O=C(c1ccc2c(c1)OCO2)N1CCN(c2ccc(OC(F)(F)F)cc2)CC1 | inactive |
| COC(=O)c1ccc(N2CCN(C(=O)c3ccc4c(c3)OCO4)CC2)cc1 | inactive |
| CC(=O)c1ccc(N2CCN(C(=O)c3cc4c(cc3Cl)OCO4)CC2)cc1 | inactive |
| COc1cc2c(cc1C(=O)N1CCN(c3ccc(C(C)=O)cc3)CC1)OCO2 | inactive |
| CC(=O)c1ccc(N2CCN(C(=O)c3ccc(Cl)c(Cl)c3)CC2)cc1 | inactive |
| CN1c2ccc(-c3cccc(F)c3)cc2[C@H]2[C@H](CCN2C(=O)CCCCCCN)[C@H]1CO | inactive |
| COc1ccc(C(=O)N2CCN(c3ccc(C(C)=O)cc3)CC2)cc1OC | inactive |
| CN1c2ccc(-c3cccc(F)c3)cc2[C@H]2[C@H](CCN2C(=O)c2ccc3c(c2)OCO3)[C@@H]1CO | inactive |
| CN1c2ccc(-c3cccc(F)c3)cc2[C@@H]2[C@@H](CCN2C(=O)c2ccc3c(c2)OCO3)[C@H]1CO | inactive |
| CCCCCCCC(=O)N1CC[C@@H]2[C@@H](CO)N(C)c3ccc(-c4cccc(F)c4)cc3[C@@H]21 | inactive |
| CC(=O)c1ccc(N2CCN(C(=O)Nc3ccc4c(c3)OCO4)CC2)cc1 | inactive |
| CC(=O)c1ccc(N2CCN(C(=O)c3ccc4c(c3)OCO4)CC2)cc1 | inactive |
| CC(C)NC(=O)N1CC[C@@H]2[C@@H](CO)N(C)c3ccc(-c4cccc(F)c4)cc3[C@@H]21 | inactive |
| CC(=O)c1ccc(N2CCN(C(=O)c3ccccc3F)CC2)cc1 | inactive |
| CC(=O)c1ccc(N2CCN(S(=O)(=O)c3ccc4c(c3)OCO4)CC2)cc1 | inactive |
| CN1c2ccc(-c3cccc(F)c3)cc2[C@H]2[C@H](CCN2C(=O)Nc2ccccc2F)[C@H]1CO | inactive |
| CC(=O)c1ccc(N2CCN(C(=O)c3cc4c(cc3C)OCO4)CC2)cc1 | inactive |
| CN1c2ccc(-c3ccc(F)cc3)cc2[C@H]2[C@H](CCN2C(=O)Cc2ccccn2)[C@H]1CO | inactive |
| N#Cc1ccc(N2CCN(C(=O)c3ccc4c(c3)OCO4)CC2)cc1 | inactive |
| CN(C)C(=O)c1ccc(N2CCN(C(=O)c3ccc4c(c3)OCO4)CC2)cc1 | inactive |
| CC(=O)c1ccc(N2CC3(CN(C(=O)c4ccc5c(c4)OCO5)C3)C2)cc1 | inactive |
